Data from the supplement of paper PMC6609913.
Where a name gives a salt, the structure may show the parent alone. ± gives the standard deviation of the averaged measurements. Whole data set: some 1,300 compounds, median “normalised cell viability” near 1, cut for the lowest 2% near 0.15. For the sample, the lowest values were picked, then their nearest neighbours and some compounds at random.

Tested on: V-C8 + BRCA2 (BRCA2-proficient hamster cells)
Test: normalised cell viability (fraction of plate median); higher = more viable cells (less toxic)
Details: 5 µM
Procedure, shortened: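 Hamster V-C8 cells with and without restored BRCA2 were exposed in 96-well plates to library drugs at 5 μM for 3 days (screen 1) or 6 days (screen 2). Cell viability was scored by resazurin assay, then median-plate normalised, averaging triplicate wells.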

## CC(=O)Oc1cccc2c1C(=O)c1c(OC(C)=O)cc(C(=O)O)cc1C2=O [Diacerein]
Treatment time: 3 days
  normalised cell viability: 0.749 ± 0.038
Treatment time: 6 days
  normalised cell viability: 0.796 ± 0.027

## CCN(CCO)CCCC(C)Nc1ccnc2cc(Cl)ccc12 (stereo not given) [Hydroxychloroquine sulfate]
Treatment time: 3 days
  normalised cell viability: 0.606 ± 0.024
Treatment time: 6 days
  normalised cell viability: 0.666 ± 0.032

## CCN(CC)CCCC(C)Nc1c2ccc(Cl)cc2nc2ccc(OC)cc12 (stereo not given) [Quinacrine dihydrochloride dihydrate]
Treatment time: 3 days
  normalised cell viability: 0.133 ± 0.0038
Treatment time: 6 days
  normalised cell viability: 0.107 ± 0.0083

## CCN(Cc1ccncc1)C(=O)C(CO)c1ccccc1 (stereo not given) [Tropicamide]
Treatment time: 3 days
  normalised cell viability: 1.065 ± 0.0083
Treatment time: 6 days
  normalised cell viability: 1.01 ± 0.043

## COCCCC/C(=N\OCCN)c1ccc(C(F)(F)F)cc1 [Fluvoxamine maleate]
Treatment time: 3 days
  normalised cell viability: 0.97 ± 0.029
Treatment time: 6 days
  normalised cell viability: 1.17 ± 0.13

## CC(C)[C@H]1CC[C@H](C(=O)N[C@H](Cc2ccccc2)C(=O)O)CC1 [Nateglinide]
Treatment time: 3 days
  normalised cell viability: 1.04 ± 0.051
Treatment time: 6 days
  normalised cell viability: 1.04 ± 0.091

## CCCCN1CCCCC1C(=O)Nc1c(C)cccc1C (stereo not given) [Bupivacaine hydrochloride]
Treatment time: 3 days
  normalised cell viability: 0.962 ± 0.049
Treatment time: 6 days
  normalised cell viability: 1.03 ± 0.038

## NS(=O)(=O)c1cc(Cl)c(Cl)c(S(N)(=O)=O)c1 [Dichlorphenamide]
Treatment time: 3 days
  normalised cell viability: 1.09 ± 0.05
Treatment time: 6 days
  normalised cell viability: 0.961 ± 0.035

## CC(=O)Nc1c(I)c(NC(C)=O)c(I)c(C(=O)O)c1I [Diatrizoic acid dihydrate]
Treatment time: 3 days
  normalised cell viability: 0.996 ± 0.035
Treatment time: 6 days
  normalised cell viability: 1.05 ± 0.077

## CCN1CCCC1CNC(=O)c1cc(S(=O)(=O)CC)c(N)cc1OC (stereo not given) [Amisulpride]
Treatment time: 3 days
  normalised cell viability: 0.974 ± 0.017
Treatment time: 6 days
  normalised cell viability: 0.991 ± 0.058

## CN1CCCN=C1/C=C/c1cccs1 [Pyrantel tartrate]
Treatment time: 3 days
  normalised cell viability: 1.04 ± 0.05
Treatment time: 6 days
  normalised cell viability: 1.03 ± 0.026

## CN(N=O)C(=O)N[C@@H](C=O)[C@@H](O)[C@H](O)[C@H](O)CO [Streptozotocin]
Treatment time: 3 days
  normalised cell viability: 1.07 ± 0.073
Treatment time: 6 days
  normalised cell viability: 1.06 ± 0.053

## CCN(CC)CCCC(C)Nc1ccnc2cc(Cl)ccc12 (stereo not given) [Chloroquine diphosphate]
Treatment time: 3 days
  normalised cell viability: 0.852 ± 0.023
Treatment time: 6 days
  normalised cell viability: 0.938 ± 0.082

## O=C(CCCCC(=O)Nc1c(I)cc(I)c(C(=O)O)c1I)Nc1c(I)cc(I)c(C(=O)O)c1I [Iodipamide]
Treatment time: 3 days
  normalised cell viability: 1.07 ± 0.05
Treatment time: 6 days
  normalised cell viability: 1.02 ± 0.06

## O=C(CCCCCCC(=O)Nc1ccccc1)NO [Vorinostat]
Treatment time: 3 days
  normalised cell viability: 0.132 ± 0.0091
Treatment time: 6 days
  normalised cell viability: 0.17 ± 0.021

## C[C@@H](O)[C@H]1C(=O)N2C(C(=O)O)=C(S[C@@H]3CN[C@H](C(=O)N(C)C)C3)[C@H](C)[C@H]12 [Meropenem]
Treatment time: 3 days
  normalised cell viability: 1.02 ± 0.037
Treatment time: 6 days
  normalised cell viability: 1.04 ± 0.053

## CN(Cc1cc(Br)cc(Br)c1N)C1CCCCC1 [Bromhexine hydrochloride]
Treatment time: 3 days
  normalised cell viability: 0.949 ± 0.042
Treatment time: 6 days
  normalised cell viability: 1.02 ± 0.072

## N=C(NCCCCCCNC(=N)NC(=N)Nc1ccc(Cl)cc1)NC(=N)Nc1ccc(Cl)cc1 [Chlorhexidine]
Treatment time: 3 days
  normalised cell viability: 0.117 ± 0.0076
Treatment time: 6 days
  normalised cell viability: 0.103 ± 0.0066

## CCOC(=O)c1ccc(N)cc1 [Benzocaine]
Treatment time: 3 days
  normalised cell viability: 0.871 ± 0.023
Treatment time: 6 days
  normalised cell viability: 0.9583 ± 0.0066

## CC(=O)Nc1ccc(CC(=O)O)cc1 [Actarit]
Treatment time: 3 days
  normalised cell viability: 1.038 ± 0.0059
Treatment time: 6 days
  normalised cell viability: 1.07 ± 0.12

## O=C(O)c1ccccc1OP(=O)(O)O [Fosfosal]
Treatment time: 3 days
  normalised cell viability: 0.966 ± 0.055
Treatment time: 6 days
  normalised cell viability: 1.06 ± 0.1

## Cn1c(=O)c2c(ncn2C)n(C)c1=O [Caffeine]
Treatment time: 3 days
  normalised cell viability: 0.998 ± 0.053
Treatment time: 6 days
  normalised cell viability: 0.996 ± 0.057

## CO[C@H]1C[C@H](O[C@H]2[C@H](C)[C@@H](O[C@@H]3O[C@H](C)C[C@H](N(C)C)[C@H]3OC(C)=O)[C@@H](C)C[C@@]3(CO3)C(=O)[C@H](C)[C@@H](OC(C)=O)[C@@H](C)[C@@H](C)OC(=O)[C@@H]2C)O[C@@H](C)[C@@H]1OC(C)=O [Troleandomycin]
Treatment time: 3 days
  normalised cell viability: 1.08 ± 0.027
Treatment time: 6 days
  normalised cell viability: 1.06 ± 0.04

## O=C1NCC2(CCN(CCc3ccccc3)CC2)O1 [Fenspiride hydrochloride]
Treatment time: 3 days
  normalised cell viability: 1.03 ± 0.051
Treatment time: 6 days
  normalised cell viability: 1.06 ± 0.068

## Cc1cc(/C=C/c2ccc3cc(N(C)C)ccc3[n+]2C)c(C)n1-c1ccccc1 [Pyrvinium pamoate]
Treatment time: 3 days
  normalised cell viability: 0.144 ± 0.0086
Treatment time: 6 days
  normalised cell viability: 0.171 ± 0.014

## O=C(CCCN1CCN(c2ccccn2)CC1)c1ccc(F)cc1 [Azaperone]
Treatment time: 3 days
  normalised cell viability: 1.1 ± 0.34
Treatment time: 6 days
  normalised cell viability: 0.902 ± 0.052

## CCOC(=O)[N-]c1c[n+](N2CCOCC2)no1 [Molsidomine]
Treatment time: 3 days
  normalised cell viability: 1.04 ± 0.05
Treatment time: 6 days
  normalised cell viability: 1.1 ± 0.028

## CC(C)(C)NCC(O)COc1cccc2c1CCC(=O)N2 (stereo not given) [Carteolol hydrochloride]
Treatment time: 3 days
  normalised cell viability: 1.06 ± 0.052
Treatment time: 6 days
  normalised cell viability: 1.06 ± 0.044

## N=C(N)NC(=N)NCCc1ccccc1 [Phenformin hydrochloride]
Treatment time: 3 days
  normalised cell viability: 1.01 ± 0.029
Treatment time: 6 days
  normalised cell viability: 0.9752 ± 0.0082

## CC(C)NC(=N)NC(=N)Nc1ccc(Cl)cc1 [Proguanil hydrochloride]
Treatment time: 3 days
  normalised cell viability: 0.211 ± 0.013
Treatment time: 6 days
  normalised cell viability: 0.203 ± 0.015

## CN(C)CCC[C@@]1(c2ccc(F)cc2)OCc2cc(C#N)ccc21 [Escitalopram]
Treatment time: 3 days
  normalised cell viability: 1.1 ± 0.041
Treatment time: 6 days
  normalised cell viability: 1.01 ± 0.067

## O=C(CCCN1CC=C(n2c(=O)[nH]c3ccccc32)CC1)c1ccc(F)cc1 [Droperidol]
Treatment time: 3 days
  normalised cell viability: 1.05 ± 0.013
Treatment time: 6 days
  normalised cell viability: 1.07 ± 0.015

## CN1CCCC(CC2c3ccccc3Sc3ccccc32)C1 (stereo not given) [Metixene hydrochloride]
Treatment time: 3 days
  normalised cell viability: 0.867 ± 0.014
Treatment time: 6 days
  normalised cell viability: 0.888 ± 0.012

## O=C(CCCN1CCC(O)(c2ccc(Br)cc2)CC1)c1ccc(F)cc1 [Bromperidol]
Treatment time: 3 days
  normalised cell viability: 0.976 ± 0.027
Treatment time: 6 days
  normalised cell viability: 0.979 ± 0.038

## Cc1cc(=O)n(-c2ccccc2)n1C [Antipyrine]
Treatment time: 3 days
  normalised cell viability: 0.997 ± 0.038
Treatment time: 6 days
  normalised cell viability: 1.02 ± 0.046
